PostGolgi yeast: growth inhibition of a yeast mutant, post-Golgi transport screen | post-Golgi transport phenotypic cell assay | inhibition, % at 10 µM | 0.9% of 98,000 active | AID 739;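 also: yeast cells grown in 1536-well plates; yeast grown about 18 h at 30C before absorbance read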
CYP2C19 inh: blocks human cytochrome P450 2C19 | P33261 | 21% of 96,000 active | inhibition, % at 5 µM | CYP2C19 Supersomes, luciferin-H EGE luminescence, 30 min;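 active = CYP2C19 inhibition above a set limit at 5 µM in the primary screen, cut at about 50% in these data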
CYP2C19 activ: cytochrome P450 2C19 (human) activation; activation factor at 5 µM; AID 1025; recombinant CYP2C19, luciferin-H EGE luminescence; active compounds read high; 0 = fully inhibited enzyme, 1 = untreated enzyme; 96,000 tested, under 10 active; P33261;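 active = activation factor of at least 2 at 5 µM in the primary screen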
CYP2C9 activ: CYP2C9 (human) activation; P11712; recombinant CYP2C9, luciferin-H conversion, luminescence; active compounds read high; factor 1 = untreated enzyme, 0 = blocked; activation factor at 5 µM; 1.4% of 96,000 active;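 active = activation factor of 2 or more for CYP2C9 at a 5 µM dose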
Target sequence (P11712 whole entry, looked up): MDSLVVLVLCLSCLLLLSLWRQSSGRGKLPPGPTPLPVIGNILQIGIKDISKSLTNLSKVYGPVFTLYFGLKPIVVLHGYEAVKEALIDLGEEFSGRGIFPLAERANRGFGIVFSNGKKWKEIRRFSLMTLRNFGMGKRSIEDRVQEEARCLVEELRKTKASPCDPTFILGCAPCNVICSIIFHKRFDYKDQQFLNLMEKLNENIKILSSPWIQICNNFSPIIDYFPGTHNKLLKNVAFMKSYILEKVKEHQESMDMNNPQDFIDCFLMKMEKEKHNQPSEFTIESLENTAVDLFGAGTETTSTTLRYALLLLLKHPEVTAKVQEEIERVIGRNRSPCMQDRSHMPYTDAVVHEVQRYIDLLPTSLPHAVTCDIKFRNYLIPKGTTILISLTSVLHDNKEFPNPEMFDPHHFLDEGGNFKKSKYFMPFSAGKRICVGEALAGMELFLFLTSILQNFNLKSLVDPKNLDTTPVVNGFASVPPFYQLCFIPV
CYP2C9 inh: inhibitors of human CYP2C9. P11712. CYP2C9 Supersomes, luciferin-H conversion, luminescence. inhibition, % at 5 µM. 20% of 96,000 active. AID 777;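 active = blocking of liver enzyme CYP2C9 beyond about 50% at 5 µM, limit read from the data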
PostGolgi ctrl: growth of the yeast control strain, post-Golgi counter-screen; 5% of 98,000 active; efflux-deficient yeast background strain, growth absorbance A615, 16 h; inhibition, % at 10 µM
Large screens that a line does not name were inactive. Sampled rows, rich in hits. Any-hit rate of the full collection: about 32%. Rule as the data show it, unless noted: active = inhibition above about 30%; inactive = the rest.

COc1ccc(C(=O)Nc2cccc(OC(=O)c3ccc(C)c(C)c3)c2)cc1	CYP2C9 inh 70
Cc1ccc2nc(SCCC(=O)O)cc(C)c2c1	none
COc1ccc(/C(N)=C/C(=O)C(C)(C)C)cc1	CYP2C19 inh 74.2
COCCn1c(SCc2nnc(-c3ccccc3)o2)nc2sc3c(c2c1=O)CCC3	CYP2C9 inh 87.1, PostGolgi ctrl 96.1
CC(C)(C)C(=O)Oc1cc(N)n(S(=O)(=O)c2ccccc2)n1	none
O=C(CSc1nc2nc[nH]c2c(=O)[nH]1)NC1CCCCC1	none
Cc1cnc(NC(=O)c2cc3c(C)nn(-c4ccccc4)c3s2)s1	CYP2C19 inh 56, CYP2C9 inh 66
CCc1ccc(N(C(=O)Cc2cccs2)C(C(=O)NC2CCCCC2)c2cn(C)nc2C)cc1 (centres undefined)	CYP2C19 inh 73.3
O=S(=O)(Nc1ccc(-c2nc3cccnc3s2)cc1)c1ccc(Cl)s1	CYP2C9 inh 100, PostGolgi ctrl 48
CCc1ncc(C(O)c2cccc(OC)c2OC)n1C (centres undefined)	none
COc1ccc(-c2nc(CSCC(=O)N3CCN(C(=O)c4ccco4)CC3)c(C)o2)cc1OC	none
COc1ccc(/C=N/NC(=O)c2ccc3ccccc3c2)cc1OS(=O)(=O)c1ccc(NC(C)=O)cc1	CYP2C19 inh 78, CYP2C9 inh 87
Nc1c(-c2cccs2)cnn1-c1nc(-c2ccc(F)cc2)cs1	none
Cc1ccc(S(=O)(=O)C2(C(=O)Nc3ccc(F)cc3)CC2)cc1	none
CCOC(=O)C(C(=O)OCC)[C@@H]1CS(=O)(=O)C[C@H]1C(C(=O)OCC)C(=O)OCC	none
Cn1nc(-c2ccc(N3CCOCC3)c(NS(=O)(=O)c3ccccc3)c2)c2ccccc2c1=O	CYP2C19 inh 53.0
Cc1ccc(CNC(=O)CSc2nc3ccsc3c(=O)n2NC(=O)c2ccccc2)cc1	CYP2C9 inh 64
O=S(=O)(NCC1CCCO1)c1ccc(S(=O)(=O)N2CCCC2)cc1 (centres undefined)	none
CC(=O)Nc1nnc(-c2ccc3c(c2)CCCC3)o1	none
CCOC(=O)c1c(-n2c(C)cc(C=O)c2C)sc2c1CCCC2	CYP2C9 inh 61
Cc1nc2ccccc2cc1OCc1ccccc1	CYP2C9 inh 64.8
CCOc1ccc(OCC)c(NC(=O)C2CCN(S(=O)(=O)c3cccc4nonc34)CC2)c1	none
Cc1c(NC(=O)c2cc(-c3cccs3)on2)c(=O)n(-c2ccccc2)n1C	none
COc1cc(/C=N\NC(=O)CN2CCOCC2)ccc1OCC(=O)Nc1ccc(C)c(C)c1	none
CCOC(=O)C(C)Sc1nnc(-c2ccccc2O)n1Cc1ccccc1 (centres undefined)	none
COCCn1nnnc1SCC(=O)N1CCCCC1	PostGolgi ctrl 30.2 (no result: CYP2C19 inh, CYP2C19 activ, CYP2C9 activ, CYP2C9 inh)
O=C(CN(C1CCCCC1)S(=O)(=O)c1ccccc1)NCc1cccnc1	none (no result: CYP2C19 inh, CYP2C19 activ, CYP2C9 activ, CYP2C9 inh)
CC(C)OC(=O)C1C2C=CC3(CN(C(C)c4ccc(Br)cc4)C(=O)C13)O2 (centres undefined)	CYP2C19 inh 83.0
c1ccc2c(c1)oc1c(NCc3ccc4c(c3)OCO4)ncnc12	CYP2C19 inh 69.7, CYP2C9 inh 84.8
CCC(=O)N1CCN(c2ccccc2NC(=O)c2cccc(C)c2)CC1	CYP2C19 inh 76.9, CYP2C9 inh 71.2
O=C1c2ccccc2C(=O)N1c1ccc(Cl)cn1	none
CCOC(=O)c1cc2sc(C)cc2n1C(C)C(=O)OCC (centres undefined)	CYP2C19 inh 95.4, CYP2C9 inh 54.5
CCOC(=O)c1sc(=S)sc1SCc1cccc(C(F)(F)F)c1	CYP2C19 inh 53.3, CYP2C9 inh 96.6
CCNC(=S)NNC(=O)CCn1c2ccccc2c2ccccc21	none
CC(CCN(C)C)OC(=O)c1ccc(C(C)c2ccccc2)o1 (centres undefined)	CYP2C19 inh 61
CCCC(=O)Nc1ccc(C(=O)O)cc1NC(=O)CCC	none
Cc1nc(S(=O)(=O)N2CCOCC2)c(C#N)c(C)c1Cl	none
O=C(c1ccco1)N1CCN(C(=O)C(Cc2ccccc2)NS(=O)(=O)c2cccs2)CC1 (centres undefined)	none
CCCCOP(=O)(c1ccc(N(C)C)cc1)C(O)c1ccncc1 (centres undefined)	CYP2C19 inh 80.1, CYP2C9 inh 73.7
CCOC(=O)C1CCCN(c2c(NCCCN(CC)c3cccc(C)c3)c(=O)c2=O)C1 (centres undefined)	none
COC(=O)CSc1nc(-c2ccccc2)c2c(c1C#N)CCCC2	CYP2C19 inh 97, CYP2C9 inh 69
CC(C)n1c(NCc2nc3ccccc3n2C)nc2ccccc21	CYP2C19 inh 84, CYP2C9 inh 54
Cc1ccc(C)c(-n2nnnc2SCC(=O)c2ccc3c(c2)NC(=O)CO3)c1	CYP2C19 inh 56, CYP2C9 activ 2.5
COCCn1c(SCC(=O)Nc2sc(C)c(C)c2C#N)nnc1C(C)C	CYP2C19 inh 80, CYP2C9 inh 92
Cc1nc(N2CCN(C(=O)c3ccco3)CC2)c2oc3ccccc3c2n1	CYP2C19 inh 69.8, CYP2C9 inh 53.1 (no result: PostGolgi yeast, PostGolgi ctrl)
CCOC(=O)c1cc(-c2ccc(OC)cc2)nc2c1c(C)nn2CCC#N	none
COc1ccc(C(=O)CSc2nnc(-c3cccnc3)n2Cc2ccco2)cc1	CYP2C19 inh 53, CYP2C9 inh 57
COC(=O)C1=C(C)NC(=O)C1(NC(=O)CN1CCCC1=O)C(F)(F)F (centres undefined)	none (no result: CYP2C19 inh, CYP2C19 activ, CYP2C9 activ, CYP2C9 inh)
COc1ccc(CC(=O)N2CC3(C)CC2CC(C)(C)C3)cc1 (centres undefined)	none
Cc1ccc(CNC(=O)c2ccc(CN3CCOCC3)cc2)cc1	none
O=[N+]([O-])c1ccc(Cl)c(/C=N/N2CCN(c3ccccc3)CC2)c1	CYP2C9 activ 2.9
Cc1cccc(OCCCn2ccnc2)c1	CYP2C19 inh 100, CYP2C9 inh 68
O=C(CSc1n[nH]c(-c2ccc(Cl)cc2Cl)n1)Nc1ccccn1	CYP2C9 inh 71.8, PostGolgi ctrl 32.6
Cc1nnc(SCC(=O)n2c3c(c4ccccc42)CCCC3)s1	none
CCC(=O)Nc1nc2ccccc2n1Cc1ccccc1	none
COC(=O)c1[nH]c2cc(OC)c(OC)cc2c1NC(=O)Oc1ccccc1	none
O=C(NC1CCCC1)C(c1c[nH]c2ccccc12)N(C(=O)Cn1nnc(-c2ccc(Cl)cc2)n1)c1ccccc1 (centres undefined)	CYP2C9 inh 67.2
Cc1ccc(S(=O)(=O)N2CCN(C3CCC(c4ccccc4)CC3)CC2)cc1 (centres undefined)	PostGolgi yeast 88.8, PostGolgi ctrl 95.5
CCC(C)Oc1nc2ccccc2nc1NS(=O)(=O)c1ccccc1 (centres undefined)	PostGolgi ctrl 31.3
CCCCNC(=O)c1nnn(-c2ccccc2)c1N	none (no result: CYP2C19 inh, CYP2C19 activ, CYP2C9 activ, CYP2C9 inh)
CN(C)CCNC(=O)c1ccc2c(c1)N(Cc1ccc(F)cc1)CCS2	none
C=CCNC(=O)C1CCCN(S(C)(=O)=O)C1 (centres undefined)	none
O=C(CN1C(=O)NC2(CCCCCC2)C1=O)Nc1ccc(S(=O)(=O)N2CCOCC2)cc1	none
O=C(Cc1ccccc1)N/N=C/c1ccccc1Cl	CYP2C19 inh 57
